# Most compounds without a hit are left out; they make up all but 12% or so of the library.
# JMJD2A Tudor inh: inhibitors of human JMJD2A Tudor domain | 390,000 tested, 4.4% active | O75164 | AlphaScreen JMJD2A-Tudor / H3K4me3 peptide binding | Potency, µM (top dose mostly 114 µM), without a hit: top-dose activity change, negative = inhibition, actives largely listed as inhibitors; further: on the % scale 0 is the no-effect control and ±100 the full control effect; nearly all actives have a fitted effect of over 50% in size
# Sfp inh: blocks B. subtilis Sfp PPTase activity; AID 1490; Potency, µM, without a hit: largest response in the series, negative = inhibition, most hits filed as inhibitors; 310,000 tested, 3.5% active; Biochemical Sfp PPTase activity, qHTS;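 further: the enzyme is Sfp with the accession as filed and its product quenches rhodamine fluorescence; 0% = enzyme reaction without inhibitor and -100% = no enzyme wells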
#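 Buffer: 50 mM Hepes-Na pH 7.6, 10 mM MgCl2, 0.01% Nonidet P-40, 0.01% BSA. Enzyme 15 nM, pre-exposed to compound 15 min; substrates then added and fluorescence change tracked over 30 min.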
# BAZ2B inh: BAZ2B (human) inhibition; AlphaScreen BAZ2B-H3K14Ac peptide displacement; Potency, µM (series often up to 114 µM), without a hit: top-dose activity change, negative = inhibition, most hits filed as inhibitors; 360,000 tested, 4.4% active; further: on the % scale 0 is the no-effect control and ±100 the full control effect; nearly all actives have a fitted effect of over 60% in size
# Target sequence (Q9UIF8 whole entry, looked up): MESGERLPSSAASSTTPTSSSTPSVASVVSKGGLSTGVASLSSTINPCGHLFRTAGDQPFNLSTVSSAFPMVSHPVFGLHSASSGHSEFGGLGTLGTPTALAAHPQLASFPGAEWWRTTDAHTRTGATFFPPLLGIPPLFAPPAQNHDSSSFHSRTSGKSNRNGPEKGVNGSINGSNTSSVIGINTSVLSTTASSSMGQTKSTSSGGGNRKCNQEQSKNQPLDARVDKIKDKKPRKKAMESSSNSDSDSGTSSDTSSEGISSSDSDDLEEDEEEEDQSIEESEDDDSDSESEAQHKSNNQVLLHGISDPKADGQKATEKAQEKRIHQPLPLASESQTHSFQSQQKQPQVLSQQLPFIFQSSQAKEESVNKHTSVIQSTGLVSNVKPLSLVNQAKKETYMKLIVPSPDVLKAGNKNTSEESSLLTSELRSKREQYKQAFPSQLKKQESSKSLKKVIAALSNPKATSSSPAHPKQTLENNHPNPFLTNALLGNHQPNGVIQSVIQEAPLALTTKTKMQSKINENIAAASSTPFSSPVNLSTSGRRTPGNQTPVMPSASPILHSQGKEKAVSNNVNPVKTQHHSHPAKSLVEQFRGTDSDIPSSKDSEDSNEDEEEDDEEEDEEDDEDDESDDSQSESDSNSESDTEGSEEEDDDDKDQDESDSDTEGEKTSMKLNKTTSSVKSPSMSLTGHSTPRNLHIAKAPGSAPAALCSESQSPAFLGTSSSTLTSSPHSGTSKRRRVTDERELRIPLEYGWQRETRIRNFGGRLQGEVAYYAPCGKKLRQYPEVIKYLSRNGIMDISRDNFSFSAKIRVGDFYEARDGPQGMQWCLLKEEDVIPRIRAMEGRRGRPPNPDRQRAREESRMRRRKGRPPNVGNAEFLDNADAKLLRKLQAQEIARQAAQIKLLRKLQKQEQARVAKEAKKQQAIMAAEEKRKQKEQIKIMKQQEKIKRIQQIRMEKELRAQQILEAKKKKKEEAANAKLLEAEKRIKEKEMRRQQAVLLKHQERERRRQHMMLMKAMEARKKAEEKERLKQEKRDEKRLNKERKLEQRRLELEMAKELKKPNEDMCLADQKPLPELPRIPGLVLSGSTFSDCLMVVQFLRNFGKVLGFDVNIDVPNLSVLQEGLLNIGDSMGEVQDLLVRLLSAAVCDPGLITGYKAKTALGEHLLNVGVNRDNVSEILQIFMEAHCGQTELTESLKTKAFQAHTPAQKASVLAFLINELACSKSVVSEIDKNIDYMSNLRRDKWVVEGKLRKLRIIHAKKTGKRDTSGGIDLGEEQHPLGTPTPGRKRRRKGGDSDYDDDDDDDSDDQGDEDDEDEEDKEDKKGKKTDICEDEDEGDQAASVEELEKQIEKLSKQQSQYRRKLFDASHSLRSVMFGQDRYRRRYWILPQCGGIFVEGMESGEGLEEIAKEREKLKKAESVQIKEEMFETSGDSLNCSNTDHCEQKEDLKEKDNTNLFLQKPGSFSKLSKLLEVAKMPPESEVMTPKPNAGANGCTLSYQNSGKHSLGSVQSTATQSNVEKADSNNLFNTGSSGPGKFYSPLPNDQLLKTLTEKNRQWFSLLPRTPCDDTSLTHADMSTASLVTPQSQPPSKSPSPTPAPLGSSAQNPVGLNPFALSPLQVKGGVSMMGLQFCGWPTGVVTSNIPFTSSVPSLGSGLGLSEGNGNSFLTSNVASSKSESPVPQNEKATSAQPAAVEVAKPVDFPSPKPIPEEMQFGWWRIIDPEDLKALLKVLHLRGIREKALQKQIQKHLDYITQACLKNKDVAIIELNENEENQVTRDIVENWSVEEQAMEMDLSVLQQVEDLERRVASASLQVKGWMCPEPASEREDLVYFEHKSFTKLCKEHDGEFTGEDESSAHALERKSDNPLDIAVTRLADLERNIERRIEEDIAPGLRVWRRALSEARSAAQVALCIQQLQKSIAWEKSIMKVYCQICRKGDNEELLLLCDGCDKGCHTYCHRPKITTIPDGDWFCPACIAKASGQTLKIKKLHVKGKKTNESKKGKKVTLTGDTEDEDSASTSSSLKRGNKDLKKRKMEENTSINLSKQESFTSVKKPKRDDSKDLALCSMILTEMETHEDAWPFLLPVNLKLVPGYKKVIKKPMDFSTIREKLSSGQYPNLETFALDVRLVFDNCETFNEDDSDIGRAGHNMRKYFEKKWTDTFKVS
#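 Inhibition is scored as reduced AlphaScreen emission. The BAZ2B/b-H3(5-23)K14Ac complex (50 nM each) in PBS pH 7.4, 0.01% Tween-20 meets compound (up to 110 uM) for 30 min at RT before bead addition.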
# HP1b binding inh: inhibitors of HP1-beta chromodomain binding to methylated histone tails; Potency, µM (titrated, usually from 114 µM), for the others: top-dose activity change, negative = inhibition, actives largely listed as inhibitors; AID 540317; 390,000 tested, 0.56% active; AlphaScreen HP1-beta / biotin-H3K9me3 peptide binding; P83916; further: nearly all actives have a fitted effect of over 70% in size
#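 AlphaScreen: HP1-beta (50 nM) preformed 30 min with biotin-H3(1-18)K9me3 peptide (50 nM) in PBS pH 7.4, 0.01% Tween-20. Compound added for 30 min at RT, then streptavidin donor/nickel chelate acceptor beads (10 ug/mL) for 30 min.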
# G9a inh: G9a (human) methyltransferase inhibition; Q96KQ7; G9a H3K9 monomethylation, AlphaScreen, 2 h; Potency, µM (highest dose often 102 µM), for the others: at the top dose activity, negative = inhibition, actives largely listed as inhibitors; 350,000 tested, 8.8% active; AID 504332; further: on the % scale 0 is the no-effect control and ±100 the full control effect; nearly all actives have a fitted effect of over 75% in size
#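 Chemiluminescent proximity detection of H3K9 monomethylation, read after 10 min bead incubation in the dark. Reaction: 20 nM G9a, 500 nM biotin-H3K9 peptide, 20 uM SAM cofactor, 2 h, room temperature, following 15 min enzyme-compound preincubation.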
# * marks the source's active call; other numbers are inactive results; u = inconclusive; x = no result shown; ! = repeats disagree; [ ] = dose if it differs, or a comment. The call rests on the fitted dose curve; in most records, active means well fitted curve in the direction sought with a large enough effect; inconclusive means small, poorly fitted or top-dose-only effect, or another doubt; inactive means no such curve, though single readings can be large; an effect the other way counts as inactive or inconclusive. Potency means the concentration at half of the fitted maximal effect.
SMILES,JMJD2A Tudor inh,Sfp inh,BAZ2B inh,HP1b binding inh,G9a inh
CCN1CCN(Cc2c(OC)ccc3ccccc23)CC1,-14%,10%,-10%,25%,-3%[12.7 µM]
O=C(Cn1cnc2c(cnn2-c2ccccc2)c1=O)Nc1ccc(S(=O)(=O)N2CCOCC2)cc1,-22%,12%,4%,13%,25%[59 µM]
COc1ccc(C(=O)N2CCN(Cc3cc(OC)ccc3OC)CC2)cc1,50µM*,u,u,u,32µM*
CCN1CCN(Cc2ccc(NC(=O)c3cc(NC(=O)c4cncc(-c5cccs5)c4)cc(OC)c3)cc2C(F)(F)F)CC1,45µM*,u,35µM*,u,50µM*
CC(C(=O)NNS(=O)(=O)c1cccc(C(F)(F)F)c1)n1nnc(N2CCOCC2)n1 (centres undefined),14µM*,8%,-16%,15%,32µM*
O=C(O)c1ccc(COc2ccccc2/C=C2\NC(=O)N(Cc3ccccc3)C2=O)cc1,25µM*,9%,-28%,u,u
Cc1ccc(C(=O)C2CCN(CC(=O)Nc3ccc(N(C)C)cc3)CC2)cc1,45µM*,3%,-79%,-47%,40µM*
CC1CCCCC1NC(=O)COn1nnc2ccc(Cl)cc21 (centres undefined),-8%,0%,5%,54%,-13%
CCn1cc(C(=O)O)c(=O)c2cc(F)c(N3CCNC(C)C3)c(F)c21 (centres undefined),x,-2%,x,x,11µM*!
C[C@@H]1CN([C@@H](C)CO)C(=O)c2cccc(NC(=O)C3CCCCC3)c2O[C@@H]1CN(C)Cc1ccc(Cl)c(Cl)c1,u,x,x,33%,x
CC(Oc1ccc(F)cc1Br)c1nc2ccccc2c(=O)[nH]1 (centres undefined),-9%,12%,-4%,-2%,22%
COc1cccc(C(=O)NCC(=O)OCC(=O)c2ccccc2)c1,-19%,6%,1%,-1%,-10%[59 µM]
CCOC(=O)c1ccc(NC(=O)CCCn2c(=O)c3cccn3c3cccnc32)cc1,-26%,x,-9%,-5%,-4%[59 µM]
COc1ccc(-c2coc3cc(OC)cc(O)c3c2=O)cc1,3%,12%,2%,20%,7%[0.501 µM]
CCOC(=O)c1c(NC(=S)Nc2cccnc2)sc(C)c1C,-16%,-40%,u,12%,45µM*
Cc1ccc(O)c(CNc2cccc3cccnc23)c1,u,u,32µM*,u,x
S=C(NCCN1CCOCC1)Nc1ccc(Br)cc1,-1%,19%,1%,15%,7%[59 µM]
N/C(=N\OC(=O)c1ccc(Cl)cc1Cl)c1ccccn1,-18%,6%,1%,18%,89µM*
Cc1c(C(=O)N2CCOCC2)c(S(=O)(=O)Nc2ccc(Br)cc2F)c(C)n1C,18µM*,17%,-16%[57.1 µM],-5%,3%
COc1ccccc1N1CC(C(=O)Nc2ccc3c(c2)OCO3)CC1=O (centres undefined),-14%[11.4 µM],8%,-33%,30%,-31%
NNC(=O)COc1cccc2cccnc12,-4%[11.4 µM],2%,-5%,44%,-16%[59 µM]
Cc1ccc(-n2c(Cc3ccccc3)nnc2SCc2nc(-c3cccs3)no2)cc1C,-28%,x,-22%,6%,-33%[59 µM]
C/C(CS(=O)(=O)c1ccc(Cl)c(Cl)c1)=N/NC(N)=S,-12%,u,7%,17%,6%
CCOC(=O)C1CCN(C(=O)/C(C)=C\c2ccccc2)CC1,4%,16%,-32%,77%,-8%
CSc1ccc(/C=N\Nc2nncn2N)cc1,-18%,79µM*,-8%,32%,u
SMILES,JMJD2A Tudor inh,Sfp inh,BAZ2B inh,HP1b binding inh,G9a inh
O=[N+]([O-])c1cccc(C=Nc2cc3c(cc2Br)OCCO3)c1,u,0%,u,-38%,50µM*
COc1ccc(C(=O)C2CCCN(C(=O)c3ccnn3C)C2)c(C)c1 (centres undefined),-12%,6%,-10%,10%,-2%[12.7 µM]
O=S(=O)(c1ccc(OCc2nc3ccccc3s2)c(Cl)c1)N1CCOCC1,3%[11.4 µM],4%,32%,54%,50µM*
COc1cc(/C=N/NC(=O)c2ccc(N)cc2)ccc1OC(=O)c1cccc(C)c1,u,-3%,u,-23%,-9%
Cc1cc(C)cc(C(=O)Nc2cccnc2)c1,4%,17%,-2%,39%,-1%
CCOc1cc(N2CCOCC2)c(OCC)cc1NC(=O)COC(=O)CCOc1ccc(C(C)(C)C)cc1,20µM*,x,35µM*,u,4%[0.501 µM]
Cc1c(/C=C/C(=O)c2cccs2)cnn1C,28µM*,13%,6%,u,8%[59 µM]
C(=N\n1cnnc1)/c1cccc(Oc2ccccc2)c1,-8%,5%,-10%,1%,13%[59 µM]
O=C1OC(/C(=C\Nc2ccc(F)cc2F)[N+](=O)[O-])c2ccccc21 (centres undefined),-20%,u,-18%,46%,45µM*
CCn1c(-c2cc(-c3ccc(C)c(C)c3)nc3ccccc23)n[nH]c1=S,x,-20%,u,x,40µM*
Cc1ccc(NC(=O)NCc2cccnc2)cc1Cl,-22%,8%,-14%,49%,15%
Cc1noc(C)c1C(=O)Nc1cc(S(=O)(=O)N2CCCCC2)ccc1N(C)C,-19%,x,10%,12%,40µM*
Cc1cc(C)c[n+](CC(=O)c2c(C)cc(C)c([N+](=O)[O-])c2C)c1,-18%,14%,-14%,14%,10%
CNCc1nc2ccccc2[nH]1,u,u,u,66%,x
COc1ccc(N2CCN(C(=O)c3cn(C4CCCCC4)c(=O)c4c3c3ccccc3n4C)CC2)cc1,u,x,7.1µM*,u,10µM*
O=C(CCN1C(=O)c2ccccc2C1=O)NCc1ccccc1,-6%,20%,-6%,31%,9%[59 µM]
O=C(N/N=C/c1cc2c(cc1Br)OCO2)c1cc2ccccc2o1,-25%,-22%,-25%,26%,40µM*
Cn1nc(C(=O)O)c(=O)n(C)c1=O,89µM*,x,x,-39%,x
CC(C)c1ccc(CNC(=O)C(=O)NCCCn2ccnc2)cc1,-27%,5%,50µM*,14%,0%[59 µM]
COc1ccccc1N1C(=O)c2cccc3c(C(=O)O)ccc(c23)C1=O,79µM*,-2%,-5%,-8%,-11%
Cc1ccc(C(NC(=O)N2CCCC2)C(Cl)Cl)cc1F (centres undefined),-12%,-27%,-6%,34%,35µM*
CCCC(=O)Nc1ccc(C2C(=O)c3ccccc3C2=O)cc1,-24%,0%,u,-16%,79µM*
CCC(Cc1ccccc1)NC(=O)CN(C)S(=O)(=O)c1ccc2c(c1)c(=O)n(C)c(=O)n2C (centres undefined),-8%,14%,9%,35%,45µM*
COc1ccc2[nH]c(=O)c(CN(Cc3ccc(C)cc3)Cc3nnnn3CC3CCCO3)cc2c1 (centres undefined),-16%,16µM*,-36%,7%,u

# Screening data from PubChem BioAssay.
